Compound activity as filed in PubChem.
The entries come from a sample that favours hits as a whole.
HT1080 IDH1KD tx = toxicity to HT-1080 IDH1 knockdown cells (counter line); HT-1080 IDH1 knockdown viability, ATP luminescence, 48 h; Potency, µM (doses to about 46.1 µM), actives largely listed as cytotoxic; actives 2% (n = 360,000)
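Knockdown cells (IDH1KD HT-1080) received compounds 2 h after plating at 750 cells/well and were kept 48 h at 37 °C in 5% FBS RPMI. A CellTiter-Glo luminescence read gave % activity for curve fitting.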
HT1080NT lethal = kills 2HG-producing HT-1080-NT fibrosarcoma cells; AID 686970; actives 1.6% (n = 360,000); HT-1080-NT fibrosarcoma viability, CellTiter-Glo ATP luminescence, 48 h; Potency, µM (titrated, usually from 46.1 µM), actives largely listed as cytotoxic;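 note: NT is the 2HG producing partner of a matched IDH1 knockdown line; nearly all actives have a fitted effect of over 55% in size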
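Viability of the 2HG-overproducing fibrosarcoma line after 48 hours of compound exposure at 37 degrees C was determined by luminescence with CellTiter-Glo, and concentration-effect curves were then fitted and categorized.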
DT40 TDP1 no CPT = qHTS for Inhibitors of human tyrosyl-DNA phosphodiesterase 1 (TDP1): qHTS in cells in absence of CPT. DT40 Tdp1-/- hTDP1 cells, no CPT, ATP luminescence, 48 h. Potency, µM (series often up to 46.2 µM), actives largely listed as inhibitors. actives 15% (n = 420,000); note: nearly all actives have a fitted effect of over 55% in size
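DT40 Tdp1-/-;hTDP1 cells, no CPT (DMSO vehicle only), 400 cells/well; compounds pin-transferred; ≥48 hr, 37 °C; CellTiter-Glo 30 min RT dark, luminescence read.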
TDP1 cell CPT = growth inhibition of DT40 Tdp1-/-;hTDP1 cells with camptothecin (screen for TDP1 inhibitors) | actives 12% (n = 420,000) | Potency, µM (titrated, usually from 46.2 µM), usual class: inhibitors | chicken DT40 Tdp1-/-;hTDP1 cells + 20 nM CPT, ATP luminescence, 48 h; note: nearly all actives have a fitted effect of over 55% in size
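Chicken DT40 Tdp1-/- cells complemented with human TDP1, 400 cells/well, exposed to compounds plus 20 nM camptothecin for at least 48 h at 37 C; viability read as ATP content by CellTiter-Glo luminescence.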
12-LOX inh = ALOX12 (human) lipoxygenase inhibition. P18054. purified 12hLO, xylenol orange hydroperoxide absorbance. Potency, µM (titrated, usually from 108 µM), hits mostly inhibitors. actives 1.1% (n = 580,000)
Target sequence (P18054 whole entry, looked up): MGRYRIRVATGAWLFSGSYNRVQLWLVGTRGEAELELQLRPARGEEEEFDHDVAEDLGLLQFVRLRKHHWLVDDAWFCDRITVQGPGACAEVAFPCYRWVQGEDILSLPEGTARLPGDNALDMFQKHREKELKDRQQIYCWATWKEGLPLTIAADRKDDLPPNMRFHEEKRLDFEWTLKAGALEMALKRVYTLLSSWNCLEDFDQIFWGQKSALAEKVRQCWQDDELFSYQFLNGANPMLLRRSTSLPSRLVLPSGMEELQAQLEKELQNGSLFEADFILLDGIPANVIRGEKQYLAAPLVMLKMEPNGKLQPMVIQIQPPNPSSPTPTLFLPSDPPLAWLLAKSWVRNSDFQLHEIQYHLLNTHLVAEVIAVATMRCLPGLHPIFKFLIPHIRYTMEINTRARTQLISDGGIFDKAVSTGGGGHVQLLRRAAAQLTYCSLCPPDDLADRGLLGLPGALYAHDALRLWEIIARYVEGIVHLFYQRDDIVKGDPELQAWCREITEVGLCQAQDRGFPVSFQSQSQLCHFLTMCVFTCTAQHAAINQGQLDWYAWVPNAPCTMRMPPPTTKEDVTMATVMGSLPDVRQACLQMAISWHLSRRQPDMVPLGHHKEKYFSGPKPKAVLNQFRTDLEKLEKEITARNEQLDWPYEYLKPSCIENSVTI
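Hydroperoxide product was detected by ferrous iron/xylenol orange as the 573 to 405 nm absorbance ratio. Arachidonic acid at 40 uM (final) was turned over for 30 min at room temperature by 150 nM human 12hLO, pH 7.0 Hepes buffer, after 15 min compound preincubation.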
IL-1B inflam inh = inflammasome signaling inhibition, IL-1 beta readout; THP-1 LPS/ATP IL-1B secretion, AlphaLISA, 16 h; active compounds read low; activity change, % at 57.5 µM; actives 4.7% (n = 360,000); in the data active = activity change below about -50%; inconclusive = mostly about -30% to -49%
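THP-1 cells pretreated 1 hr with compounds (up to 57.5 uM final), then stimulated with LPS (250 ng/mL final) plus ATP (1.25 mM final); secreted IL-1B measured by AlphaLISA after 16 hr, decreased signal indicating inhibition.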
A number is an active result; i = inactive; ? = inconclusive; nt = no result shown; ! = not confirmed by another sample; [ ] = remark or other dose. Unless noted, calls come from the whole dose curve; as a rule, active = well fitted curve in the direction sought with a large enough effect; inconclusive = small, poorly fitted or top-dose-only effect, or another doubt; inactive = no such curve, though single readings can be large; an effect the other way counts as inactive or inconclusive.

SMILES | HT1080 IDH1KD tx | HT1080NT lethal | DT40 TDP1 no CPT | TDP1 cell CPT | 12-LOX inh | IL-1B inflam inh
Cc1cccc(Cn2c(CNS(=O)(=O)c3ccc4c(c3)CCCC4)nc3cccnc32)c1 | nt | nt | 16.4µM | ? | i | nt
O=C1c2ccccc2NC(c2ccc(Br)s2)N1O (stereo not drawn) | ? | ? | 12µM | 10µM | i | i
NS(=O)(=O)c1cc(C(=O)OCC(=O)Nc2ccc(Cl)cc2[N+](=O)[O-])ccc1Cl | i | i | i | i | i | i
Cc1nccc(-c2cccc(N/N=C(\C#N)C(=O)c3ccccc3)c2)n1 | ? | ? | 10µM | 21µM | i | i
Cc1ccccc1OCC(=O)OCC(=O)Nc1ncc(Cl)c(C)c1Cl | i | i[9.24 µM] | i | i | 8.9µM | i
Cc1ccc(S(=O)(=O)c2nnn3c2nc(NCc2ccc(F)cc2)c2ccccc23)cc1 | nt | nt | nt | nt | i | nt
CCOc1ccccc1N1CCN(C(=S)NC(=O)C23CC4CC(CC(C4)C2)C3)CC1 | i | i | 16.4µM | 18.4µM | ? | i
COc1ccc(-c2cc(C(=O)NC(C)(C)C)c3ccccc3n2)cc1 | nt | nt | nt | nt | i | nt
C[C@H](NC(=O)c1nc[nH]c1C(=O)N[C@H](C)c1ccccc1)C(=O)OC(C)(C)C | i | i | ? | 15µM | i | i
COCc1noc(CC2CCOC3(CCN(C(=O)c4c[nH]c5ccccc45)CC3)C2)n1 (stereo not drawn) | nt | nt | nt | nt | i | nt
CCCN(CCC)CCNC(=O)c1ccc(CN2CC(=O)N3CCCCC3C2=O)cc1 (stereo not drawn) | nt | nt | nt | nt | i | nt
CC(C)(C)OC(=O)NCCc1nnc(SCc2ccc(Cl)cc2)o1 | i | i | i | i | i | i
CCOc1cc2c3c(c1)C(C)=CC(C)(C)N3C(=O)C2=O | ? | 4.6µM | 2.6µM | 3.3µM | i | i
Cc1ccc(C)c(S(=O)(=O)N2CCCN(C)c3ccccc32)c1 | nt | nt | nt | nt | i | nt
Clc1nc(NCc2cccs2)c2[nH]cnc2n1 | nt | nt | 11µM | 13µM | nt | nt
COc1cccc(-c2c(C(=O)N/N=C(\C)c3cccs3)nnn2-c2nonc2N)c1 | i | i | ? | 16µM | i | i
CCCCCCCCC/C(=N\O)c1ccccn1 | ? | i | 23µM | 23µM | i | i
CCOC(=O)c1scc(-c2ccc(C)cc2)c1S(=O)(=O)N1CCN(c2ccccc2F)CC1 | nt | nt | 18µM | 15µM | i | nt
CCc1ccc(CN(C(=O)c2nc(SC)ncc2Cl)C2CCS(=O)(=O)C2)cc1 (stereo not drawn) | nt | nt | ? | ? | i | nt
Nc1nc(SCc2ccc([N+](=O)[O-])cc2)nc2nc3c(cc12)CCCC3 | i | i | i | i | i | i
COCCN1C(=O)N[C@@H](c2cccc(C(F)(F)F)c2)C(C(=O)OC)=C1C | i | i | i | ? | nt | i
COc1ccc(OCC(=O)Nc2ccc(O)c(-c3nc4ccccc4s3)c2)cc1 | nt | nt | ? | 0.82µM | i | nt
COC(=O)c1ccccc1NC(=O)CN1CCC(NC(=O)c2ccc(C)cc2)CC1 | i | i | 26µM | ? | i | i
O=C(CSc1nnc(-c2ccc(O)cc2)n1Cc1ccco1)c1ccccc1 | i | i | ? | i | i | i
O=C(Nc1ccccc1Br)C1CC2CCC1C2 (stereo not drawn) | nt | nt | nt | nt | i | nt
SMILES | HT1080 IDH1KD tx | HT1080NT lethal | DT40 TDP1 no CPT | TDP1 cell CPT | 12-LOX inh | IL-1B inflam inh
COc1ccc(CN2CC(N3CCc4ccccc43)C2)cc1 | nt | nt | nt | nt | i[6.33 µM] | nt
CCCNC(=O)NC(=O)CSc1ccc2ccccc2n1 | nt | nt | nt | nt | i | nt
c1ccc2cc(CN3CCN(Cc4c[nH]c5ccccc45)CC3)ccc2c1 | nt | nt | nt | nt | 1.78µM | nt
O=C1c2ccccc2C(c2nnnn2-c2ccc3c(c2)OCCO3)N1Cc1cccnc1 (stereo not drawn) | i | i | ? | i | i | i
O=C(c1cc(-c2cccs2)nc2ccccc12)N1CCC1 | nt | nt | nt | nt | i | nt
O=C(CCc1ccccc1)NC1(C(F)(F)F)C(=O)Nc2c1c(=O)[nH]c(=O)n2Cc1ccccc1 (stereo not drawn) | nt | nt | nt | nt | i | nt
CN1c2cc(C(=O)Nc3ccc(C(F)(F)F)cc3)ccc2C(=O)N2CCCCC21 (stereo not drawn) | nt | nt | nt | nt | i | nt
Ic1ccc(-c2noc(-c3ccco3)n2)cc1 | nt | nt | nt | nt | i | nt
Cc1ccccc1Nc1nc(CSc2nnnn2C2CC2)cs1 | nt | nt | nt | nt | 28µM | nt
CC1CCCCN1c1nc(-c2ccncc2)nc2ccccc12 (stereo not drawn) | 29µM | ? | 18µM | ? | ? | i
CCOC(=O)C1CCCN(S(=O)(=O)c2cc(OCC(N)=O)c(C)cc2Cl)C1 (stereo not drawn) | i | i | i | i | ? | -92
C=CCn1c(SCC(=O)c2cccs2)nc2sc(CC)cc2c1=O | ? | i | 16µM | 15µM | i | i
O=C(NCc1ccccn1)c1ccc2c(=O)n3nc(Nc4ccccc4)sc3nc2c1 | ? | ? | i | ? | i | i
CCCc1cc(=O)[nH]c(SCc2nc3ccc([N+](=O)[O-])cc3[nH]2)n1 | 14.6µM | 9.2µM | ? | ? | i | i
CCc1cccc(NS(=O)(=O)c2c(C)n[nH]c2C)c1 | i | i | i | i | ? | i
COc1ccc(N2Cc3c(NCC4CCCCCC4)ncnc3N(C)CC2=O)cc1 | nt | nt | nt | nt | i | nt
O=C(Nc1nc(-c2ccccn2)cs1)c1ccc(F)c(S(=O)(=O)N2CCOCC2)c1 | ? | ? | 0.58µM | 1.5µM | i | i
O=C(Nc1ccccc1)Nc1nnc(Cc2ccccc2F)s1 | i | i | i | i | i | i
O=C1c2cccc(OCc3ccc(F)cc3)c2CCN1Cc1ccccc1 | i | i | ? | ? | i | -57.2
Cc1ccc2oc(C(=O)N3CCN(c4cccc(Cl)c4)CC3)cc(=O)c2c1 | nt | nt | nt | nt | i | nt
COCCN(CCOC)Cc1cc(=O)oc2ccc3ccccc3c12 | i | i | 18µM | ? | i | i
Cc1ccc(Nc2c3c(nc4ccccc24)CCC3)cc1F | nt | nt | 16µM | 21µM | ? | nt
Cc1ccc(C(C(=O)NCc2ccco2)N(C(=O)CNC(=O)c2cccs2)c2c(C)cc(C)cc2C)cc1 (stereo not drawn) | i | i | 10µM | 10µM | i | i
CSc1nnc2n(C)c3c(c(=O)n12)C1(CCCC1)Cc1ccccc1-3 | i | i | 26µM | ? | i | i
CN(C)C(=O)/C(=C/c1ccc(-c2cccc([N+](=O)[O-])c2)o1)NC(=O)c1ccccc1 | i | i | ? | ? | i | ?
Cc1ccccc1/C=N/NC(=O)c1ccc(C(C)(C)C)cc1 | nt | nt | nt | nt | i | nt
COc1ccc([C@H]2N[C@]3(CCCN(Cc4ccc(C(F)(F)F)cc4)C3=O)[C@H]3C(=O)N(C)C(=O)[C@@H]23)cc1 | i | i | ? | ? | ? | i
O=C(O)C1CC=CCC1C(=O)Nc1ccc(S(=O)(=O)N2CCCc3ccccc32)cc1 (stereo not drawn) | 5.6µM | ? | ? | i | i | i
